{"source": "PubChem BioAssay (NCI)", "note": "About 79,000 compounds went through this panel and 15% of them were active in at least one assay; those are over-represented in the sample as a whole. Values without a mark were called inactive. Rule as the data show it: active = growth inhibition above about 70%; inactive = the rest. Where a SMILES comes first, the peptide text is derived from it. [ ]: non-standard residue; d: D form. The star is where a group is joined. ξ: configuration not given here. Boc = CC(C)(C)OC(=O)*; ξV = CC(C)C(N)C(=O)O; OBn = c1ccc(CO*)cc1", "data": [{"test": "NCI Yeast Anticancer Drug Screen. Data for the sgs1 mgt1 strain (AID 161);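 also: 0% = growth of cultures given vehicle only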", "details": "S. cerevisiae sgs1 mgt1 strain, at 50.0 µM, stronger effect = higher value", "in_short": "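Yeast cells carrying a defined DNA-repair defect were exposed to test compounds. Growth inhibition was measured relative to vehicle-treated controls.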", "units": {"growth inhibition": "%"}, "values": [{"smiles": "COC(=O)NCP(=O)(CNC(=O)OC)CNC(=O)OC", "growth inhibition": -1.35}, {"smiles": "O=C(N/N=C/c1ccc(O)cc1)C1CCCO1", "note": "(stereo not given)", "growth inhibition": -1.35}, {"smiles": "Cc1ccccc1NC(=O)C(=O)Cc1nc2ccccc2s1", "growth inhibition": -1.5}, {"smiles": "NS(=O)(=O)c1ccc(Nc2c3ccccc3nc3ncccc23)cc1", "growth inhibition": 13.9}, {"smiles": "CSc1ccc(Nc2ncnc(N)n2)cc1", "growth inhibition": 8.6}, {"smiles": "CC1(C)OC1(C(=O)C=[N+]=[N-])c1ccccc1", "note": "(stereo not given)", "growth inhibition": -23.9}, {"smiles": "COC(=O)CCc1c(C)[nH]c(C(=O)OC(C)(C)C)c1C", "growth inhibition": -10.9}, {"smiles": "COc1cc(NCCNCC(C)(C)C)c2ncccc2c1", "growth inhibition": 22.1}, {"smiles": "N#CCCNC1CCCCC1", "growth inhibition": 2.5}, {"smiles": "CC(=NNC(=S)Nc1ccccc1)c1cccc(C(C)=NNC(=S)Nc2ccccc2)n1", "growth inhibition": -0.8}, {"smiles": "CC12CCC(=O)C=C1CCC1C2C(=O)CC2(C)C1CCC2(O)C(=O)Cn1c(=O)[nH]cc(F)c1=O", "note": "(stereo not given)", "growth inhibition": 3.55}, {"smiles": "COc1cc(C2c3cc4c(cc3OC(N3CCCCC3)C2C)OCO4)cc(OC)c1O", "note": "(stereo not given)", "growth inhibition": -14.3}, {"smiles": "CC(=O)NC(Cc1cc(I)c(OC(C)=O)c(I)c1)C(=O)O", "note": "(stereo not given)", "growth inhibition": 3.45}, {"smiles": "C=CCCC1CN2CCc3cc(OC)c(OC)cc3C2CC1=O", "note": "(stereo not given)", "growth inhibition": 10.6}, {"smiles": "c1ccc2cc(SSc3ccc4ccccc4c3)ccc2c1", "growth inhibition": -15.9}, {"smiles": "CCCCCC(=C/c1ccccc1)/C=N/N1CCN(/N=C/C(=C/c2ccccc2)CCCCC)CC1", "growth inhibition": 22.4}, {"smiles": "Cc1cc2nc(N3CCCCC3)n(C3OC(CO)C(O)C3O)c2cc1C", "note": "(stereo not given)", "growth inhibition": -0.45}, {"smiles": "O=c1[nH]cc(SSc2c[nH]c(=O)[nH]c2=O)c(=O)[nH]1", "growth inhibition": 4.2}, {"smiles": "O=C1CN(c2cccc(Cl)c2)C(=O)CN1CCN1CC(=O)N(c2cccc(Cl)c2)CC1=O", "growth inhibition": -19.6}, {"smiles": "COc1cc(OC)cc(N(C)Cc2cnc3nc(N)nc(N)c3c2C)c1", "growth inhibition": 15.6}, {"smiles": "Cc1ccc(S(=O)(=O)NNCCC#N)cc1", "growth inhibition": -4.35}, {"smiles": "C1#CCSCC#CCSC1", "growth inhibition": 11.1}, {"smiles": "Clc1ccc(/C=C/c2nc3ccccc3s2)cc1Cl", "growth inhibition": 3.1}, {"smiles": "Cc1c(NC=O)c(=O)n(-c2ccccc2)n1C", "growth inhibition": 32.9}, {"smiles": "Nc1ncnc2c1ccn2C1OC2COP(=O)(O)OC2C1O", "note": "(stereo not given)", "growth inhibition": -7.1}, {"smiles": "CC(/C=C/C=C/C=C/C=C/C=C/C(O)=C1/C(=O)C(CCC(=O)O)N(C)C1=O)=C\\C(C)C(OC1CC(O)C(O)C(C)O1)C(C)C", "note": "(stereo not given)", "growth inhibition": -1.7}, {"smiles": "COc1cccc(-c2nnc(-c3cccc(OC)c3)o2)c1", "growth inhibition": 16.6}, {"smiles": "COc1ccc2c(C#N)cc3c4ccccc4ncc3c2c1", "growth inhibition": -9.6}, {"smiles": "CC(=O)CC(=O)NCc1ccccc1", "growth inhibition": 25}, {"smiles": "CC(O)c1ccccc1Br", "note": "(stereo not given)", "growth inhibition": -16.2}, {"smiles": "O=C(NC(Cc1ccccc1)C(=O)O)c1ccccc1", "note": "(stereo not given)", "growth inhibition": 24.1}, {"smiles": "CC(C)C(NC(=O)OC(C)(C)C)C(=O)NCC(=O)OCc1ccccc1", "note": "(stereo not given) (Boc-[ξV]-Gly-OBn)", "growth inhibition": 12.2}, {"smiles": "CCN(CC)C(=O)C1C(C=C(C)C)C1(C)C", "note": "(stereo not given)", "growth inhibition": 12.2}, {"smiles": "CCC/C(=C(\\C)c1ccccc1)c1ccccc1", "growth inhibition": 37.7}, {"smiles": "CCCOCC(O)CNCCNCC(O)COCCC", "note": "(stereo not given)", "growth inhibition": 8.15}, {"smiles": "COc1ccc2c(=O)c(O)c(-c3ccccc3)oc2c1", "growth inhibition": 42.5}, {"smiles": "CC1(C)OC(=O)N=C1c1ccc(F)cc1", "growth inhibition": -1.25}, {"smiles": "CCOC(=O)[C@H]1CSC[C@@H](C(=O)OC)N1", "growth inhibition": -10.6}, {"smiles": "O=[N+]([O-])c1ccccc1C1N2CCCCC2[C@@H]2c3[nH]c4ccccc4c3CCN12", "note": "(stereo not given in full)", "growth inhibition": 3.3}, {"smiles": "CCOC(=O)c1nc2ccc(C(F)(F)F)cc2[nH]c1=O", "growth inhibition": -17.4}]}, {"test": "NCI Yeast Anticancer Drug Screen. Data for the cln2 rad14 strain (AID 165);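 also: 0% = growth equal to vehicle treated cultures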", "details": "S. cerevisiae cln2 rad14 strain, at 50.0 µM, stronger effect = higher value", "in_short": "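Growth inhibition, relative to vehicle-treated controls, is the read-out. The test organism is a yeast strain with defined genetic alterations, cln2 rad14.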", "units": {"growth inhibition": "%"}, "values": [{"smiles": "COC(=O)NCP(=O)(CNC(=O)OC)CNC(=O)OC", "growth inhibition": 8.65}, {"smiles": "O=C(N/N=C/c1ccc(O)cc1)C1CCCO1", "note": "(stereo not given)", "growth inhibition": -64.2}, {"smiles": "Cc1ccccc1NC(=O)C(=O)Cc1nc2ccccc2s1", "growth inhibition": 11.8}, {"smiles": "NS(=O)(=O)c1ccc(Nc2c3ccccc3nc3ncccc23)cc1", "growth inhibition": -11.8}, {"smiles": "CSc1ccc(Nc2ncnc(N)n2)cc1", "growth inhibition": -1.4}, {"smiles": "CC1(C)OC1(C(=O)C=[N+]=[N-])c1ccccc1", "note": "(stereo not given)", "growth inhibition": -15.8}, {"smiles": "COC(=O)CCc1c(C)[nH]c(C(=O)OC(C)(C)C)c1C", "growth inhibition": 14.9}, {"smiles": "COc1cc(NCCNCC(C)(C)C)c2ncccc2c1", "growth inhibition": 11.8}, {"smiles": "N#CCCNC1CCCCC1", "growth inhibition": -14.3}, {"smiles": "CC(=NNC(=S)Nc1ccccc1)c1cccc(C(C)=NNC(=S)Nc2ccccc2)n1", "growth inhibition": 2.65}, {"smiles": "CC12CCC(=O)C=C1CCC1C2C(=O)CC2(C)C1CCC2(O)C(=O)Cn1c(=O)[nH]cc(F)c1=O", "note": "(stereo not given)", "growth inhibition": 5.65}, {"smiles": "COc1cc(C2c3cc4c(cc3OC(N3CCCCC3)C2C)OCO4)cc(OC)c1O", "note": "(stereo not given)", "growth inhibition": 6.95}, {"smiles": "CC(=O)NC(Cc1cc(I)c(OC(C)=O)c(I)c1)C(=O)O", "note": "(stereo not given)", "growth inhibition": 6}, {"smiles": "C=CCCC1CN2CCc3cc(OC)c(OC)cc3C2CC1=O", "note": "(stereo not given)", "growth inhibition": -41.7}, {"smiles": "c1ccc2cc(SSc3ccc4ccccc4c3)ccc2c1", "growth inhibition": 0.1}, {"smiles": "CCCCCC(=C/c1ccccc1)/C=N/N1CCN(/N=C/C(=C/c2ccccc2)CCCCC)CC1", "growth inhibition": 3.2}, {"smiles": "Cc1cc2nc(N3CCCCC3)n(C3OC(CO)C(O)C3O)c2cc1C", "note": "(stereo not given)", "growth inhibition": 10.7}, {"smiles": "O=c1[nH]cc(SSc2c[nH]c(=O)[nH]c2=O)c(=O)[nH]1", "growth inhibition": -25.3}, {"smiles": "O=C1CN(c2cccc(Cl)c2)C(=O)CN1CCN1CC(=O)N(c2cccc(Cl)c2)CC1=O", "growth inhibition": -7.8}, {"smiles": "COc1cc(OC)cc(N(C)Cc2cnc3nc(N)nc(N)c3c2C)c1", "growth inhibition": 11.3}, {"smiles": "Cc1ccc(S(=O)(=O)NNCCC#N)cc1", "growth inhibition": -0.15}, {"smiles": "C1#CCSCC#CCSC1", "growth inhibition": 24.2}, {"smiles": "Clc1ccc(/C=C/c2nc3ccccc3s2)cc1Cl", "growth inhibition": 9.95}, {"smiles": "Cc1c(NC=O)c(=O)n(-c2ccccc2)n1C", "growth inhibition": 3.65}, {"smiles": "Nc1ncnc2c1ccn2C1OC2COP(=O)(O)OC2C1O", "note": "(stereo not given)", "growth inhibition": 8.45}, {"smiles": "CC(/C=C/C=C/C=C/C=C/C=C/C(O)=C1/C(=O)C(CCC(=O)O)N(C)C1=O)=C\\C(C)C(OC1CC(O)C(O)C(C)O1)C(C)C", "note": "(stereo not given)", "growth inhibition": 3.35}, {"smiles": "COc1cccc(-c2nnc(-c3cccc(OC)c3)o2)c1", "growth inhibition": 1.95}, {"smiles": "COc1ccc2c(C#N)cc3c4ccccc4ncc3c2c1", "growth inhibition": 19.1}, {"smiles": "CC(=O)CC(=O)NCc1ccccc1", "growth inhibition": 17.2}, {"smiles": "CC(O)c1ccccc1Br", "note": "(stereo not given)", "growth inhibition": -13.4}, {"smiles": "O=C(NC(Cc1ccccc1)C(=O)O)c1ccccc1", "note": "(stereo not given)", "growth inhibition": -1.6}, {"smiles": "CC(C)C(NC(=O)OC(C)(C)C)C(=O)NCC(=O)OCc1ccccc1", "note": "(stereo not given) (Boc-[ξV]-Gly-OBn)", "growth inhibition": -3.3}, {"smiles": "CCN(CC)C(=O)C1C(C=C(C)C)C1(C)C", "note": "(stereo not given)", "growth inhibition": 5.3}, {"smiles": "CCC/C(=C(\\C)c1ccccc1)c1ccccc1", "growth inhibition": 14.1}, {"smiles": "CCCOCC(O)CNCCNCC(O)COCCC", "note": "(stereo not given)", "growth inhibition": -34.5}, {"smiles": "COc1ccc2c(=O)c(O)c(-c3ccccc3)oc2c1", "growth inhibition": 10.4}, {"smiles": "CC1(C)OC(=O)N=C1c1ccc(F)cc1", "growth inhibition": 2}, {"smiles": "CCOC(=O)[C@H]1CSC[C@@H](C(=O)OC)N1", "growth inhibition": 4.45}, {"smiles": "O=[N+]([O-])c1ccccc1C1N2CCCCC2[C@@H]2c3[nH]c4ccccc4c3CCN12", "note": "(stereo not given in full)", "growth inhibition": 1.85}, {"smiles": "CCOC(=O)c1nc2ccc(C(F)(F)F)cc2[nH]c1=O", "growth inhibition": -47.2}]}]}
